# PubChem BioAssay (Tox21)
# Several values for one entry are separate records, joined by “and”; a condition that tells them apart may be missing. Equal values may be shown once. Inconclusive results are not listed. Where a call stands in place of a potency, no number is given. Activity calls are given as the source filed them. Unless noted, calls come from the whole dose curve.
# Tests used:
# [1] = Nuclear factor erythroid 2-related factor 2/antioxidant responsive element (Nrf2/ARE) small molecule agonists: qHTS cell viability counter screen in human keratinocytes (AID 1919968; active = well fitted curve in the direction sought with a large enough effect in the repeat runs; an effect the other way counts as inactive or inconclusive; note: nearly all actives have a fitted effect of over 55% in size; note: potency is the fitted concentration of half-maximal effect)
# How it was run: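 CellTiter-Fluor fluorescence, read 1 h after reagent, gave viability in the same wells as the ARE-luciferase assay. KeratinoSens cells (1,500/well) had 23 h compound exposure at 37 C/5% CO2 following 5 h plating.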
# [2] = Nuclear factor erythroid 2-related factor 2/antioxidant responsive element (Nrf2/ARE) small molecule agonists: luciferase reporter gene qHTS assay in human keratinocytes (AID 1919969); note: nearly all actives have a fitted effect of over 35% in size; note: potency is the fitted concentration of half-maximal effect
# [3] = target: Gonadotropin-releasing hormone receptor (Homo sapiens) (UniProt P30968); assay: Human gonadotropin-releasing hormone receptor (GnRHR) small molecule agonists, calcium flux assay in GnRHR-HEK293 cells (AID 1920063); note: nearly all actives have a fitted effect of over 35% in size; note: potency is the fitted concentration of half-maximal effect
# How it was run: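 Agonist mode: compounds at 15 concentrations, in triplicate, went onto calcium dye-loaded GnRHR-HEK293 cells. Intracellular calcium was then followed as 480/540 nm fluorescence at 1 s intervals over 3 min.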
# [4] = target: KiSS-1 receptor (Homo sapiens) (UniProt Q969F8); assay: Human kisspeptin (KISS1R) small molecule agonists, calcium flux assay in KISS1R-HEK293 cells (AID 1920064; active = well fitted curve in the direction sought with a large enough effect in the repeat runs; an effect the other way counts as inactive or inconclusive)
# How it was run: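 Agonist mode: intracellular calcium rise tracked at 1 s intervals over 3 min (480/540 nm) immediately after compound addition to dye-loaded KISS1R-HEK293 stable cells. Each compound tested at 15 concentrations in triplicate.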
# [5] = G protein-coupled receptor (GPCR) small molecule agonists, calcium flux assay: HEK293 wild type cell line counter screen (AID 1920065)
# How it was run: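 Calcium flux counter screen: compound added in agonist mode at 15 concentrations in triplicate to dye-loaded parental HEK293 cells. Fluorescence (480/540) read kinetically for 3 min; ATP served as positive control.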
# [6] = p53 small molecule agonists, cell-based qHTS assay with human liver microsomes (AID 1963577);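 note: p53 response element beta-lactamase reporter cells with liver microsomes plus NADPH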
# How it was run: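 With metabolic activation: human liver microsomes (0.5 mg/mL final) plus NADPH (0.5 mg/mL final) added alongside compounds to p53RE-bla cells; 16 h 37 C exposure; beta-lactamase read by LiveBLAzer fluorescence.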
# [7] = p53 small molecule agonists, cell-based qHTS assay with rat liver microsomes (AID 1963578)
# How it was run: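 Metabolic activation by rat liver microsomes and NADPH, each 0.5 mg/mL final, added right after compounds to p53RE-bla reporter cells (4,000/well, plated 5 h earlier). 16 h at 37 C, then LiveBLAzer substrate for 2 h at room temperature in the dark; fluorescence read-out.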
# [8] = p53 small molecule agonists, cell-based qHTS assay with human liver microsomes: qHTS cell viability counter screen (AID 1963579); note: nearly all actives have a fitted effect of over 45% in size; note: potency is the fitted concentration of half-maximal effect
# How it was run: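 Metabolic activation used human liver microsomes and NADPH, both 0.5 mg/mL final, over 16 hours at 37 C on p53RE-bla cells (4,000/well). Cytotoxicity measured by CellTiter-Glo luminescence, 30 min at room temperature.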
# [9] = p53 small molecule agonists, cell-based qHTS assay (AID 1963582; active = well fitted activation curve with a large enough effect in the signal ratio in the repeat runs, not every such curve was filed as active; the % refers to the signal ratio; note: potency is the fitted concentration of half-maximal effect)
# How it was run: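 Read-out is beta-lactamase FRET fluorescence after 2 h at room temperature with LiveBLAzer B/G substrate. p53 response element-bla cells were treated 16 h at 37 C with compounds in DMSO, added 5 h after seeding.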
# [10] = target: 5-hydroxytryptamine receptor 2A (Homo sapiens) (UniProt P28223); assay: 5-hydroxytryptamine receptor 2A (HTR2A) small molecule antagonists, cell-based qHTS assay (AID 1963586); note: nearly all actives have a fitted effect of over 45% in size
# How it was run: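 CHO cells stably expressing human HTR2A were plated for 18 h at 37 C, then loaded with calcium dye for 1 h. Compounds were preincubated 5 min at room temperature before DOI (4 nM solution) was added. Kinetic fluorescence was read for 3 min.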
# [11] = target: 5-hydroxytryptamine receptor 2A (Homo sapiens) (UniProt P28223); assay: 5-hydroxytryptamine receptor 2A (HTR2A) small molecule agonists, cell-based qHTS assay (AID 1963587); note: nearly all actives have a fitted effect of over 30% in size
# How it was run: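 Kinetic calcium-flux fluorescence (2 min, 1 sec intervals) after compound addition in agonist mode. HTR2A-CHO cells were cultured 18 h, then dye-loaded 1 h at 37 C.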
# [12] = target: Muscarinic acetylcholine receptor M1 (Homo sapiens) (UniProt P11229); assay: Cholinergic receptor muscarinic 1 (CHRM1) small molecule antagonists, cell-based qHTS assay (AID 1963588); note: nearly all actives have a fitted effect of over 40% in size
# How it was run: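 Compounds were tested at 15 concentrations in three independent runs. Dye-loaded CHRM1-CHO cells were exposed 5 min at room temperature before stimulation by acetylcholine added at 50nM. Intracellular calcium was read kinetically on FDSS for 3 min.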
# [13] = target: Muscarinic acetylcholine receptor M1 (Homo sapiens) (UniProt P11229); assay: Cholinergic receptor muscarinic 1 (CHRM1) small molecule agonists, cell-based qHTS assay (AID 1963589); note: nearly all actives have a fitted effect of over 35% in size; note: potency is the fitted concentration of half-maximal effect
# How it was run: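 Agonist-mode calcium-flux screen: compounds at 15 concentrations, three independent runs, were pin-transferred onto dye-loaded human CHRM1-CHO cells. Fluorescence was then recorded kinetically every second over minutes.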
# [14] = cAMP Responsive Elements (CRE) small molecule agonists, cell-based qHTS assay (AID 1963590)
# How it was run: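 Agonist mode: compound added to CRE-bla HEK 293T cells (2,000/well, 18 h after plating) for 3 h at 37 C/5% CO2. Reporter activity detected via FRET beta-lactamase substrate, 2 h room-temperature loading.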
# [15] = cAMP Responsive Elements (CRE) small molecule antagonists, cell-based qHTS assay (AID 1963591; active = well fitted inhibition curve with a large enough effect in the signal ratio in the repeat runs, not every such curve was filed as active; the % refers to the signal ratio)
# How it was run: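 Antagonist mode: compounds are added alongside the adenylyl cyclase activator NKH477 (0.25 uM final) to CRE-bla HEK293T cells for 3 h. LiveBLAzer FRET substrate, 2 h at room temperature, reports bla expression.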
# [16] = target: Beta-2 adrenergic receptor (Homo sapiens) (UniProt P07550); assay: Adrenergic beta2 receptor (ADRB2) small molecule antagonists, cell-based qHTS assay (AID 1963592); note: series mostly up to about 92 µM; nearly all actives have a fitted effect of over 50% in size
# How it was run: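 Assay format: CHO-ADRB2 cells, 18-20hr seeding at 37C/5% CO2, then compound plus 1nM isoproterenol agonist mix for 0.5hr RT. Homogeneous time-resolved fluorescence cAMP detection after 1hr, expressed as 665/615 nm ratio.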
# [17] = target: Beta-2 adrenergic receptor (Homo sapiens) (UniProt P07550); assay: Adrenergic beta2 receptor (ADRB2) small molecule agonists, cell-based qHTS assay (AID 1963593);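 note: CHO cells stably overexpressing human ADRB2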
# How it was run: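 CHO cells stably over-expressing ADRB2 were plated overnight at 37C, then dosed with compounds plus a stimulation mix containing 100uM IBMX and 25uM Ro-20-1724 for 0.5hr at room temperature. cAMP was measured by HTRF competition, 1hr.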
# [18] = target: D(2) dopamine receptor (Homo sapiens) (UniProt P14416); assay: Dopamine D2 receptor (DRD2) small molecule antagonists, cell-based qHTS assay (AID 1963595; active = well fitted inhibition curve with a large enough effect in the signal ratio in the repeat runs, with a control signal flat; the % refers to the signal ratio)
# How it was run: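 Antagonism was scored as restored cAMP in HEK293-DRD2 cells. These cells were stimulated with 200 nM NKH477 and 12 nM quinpirole for 30 min at room temperature, in the presence of 0.1 mM Ro20-1724.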
# [19] = target: D(2) dopamine receptor (Homo sapiens) (UniProt P14416); assay: Dopamine D2 receptor (DRD2) small molecule agonists, cell-based qHTS assay (AID 1963594); note: nearly all actives have a fitted effect of over 35% in size
# How it was run: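 cAMP accumulation in DRD2-HEK293 cells measured by HTRF after 1 h detection; compounds added 10 min before NKH477 (200nM […]) forskolin-analogue stimulation, 30 min at room temperature, with Ro20-1724 present at 0.1 mM final.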
# [20] = p53 small molecule agonists, cell-based qHTS assay with rat liver microsomes: qHTS cell viability counter screen (AID 1963580); note: nearly all actives have a fitted effect of over 45% in size
# How it was run: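 Cytotoxicity counter screen: intracellular ATP read by CellTiter-Glo luminescence in the p53 reporter wells. HCT-116 p53RE-bla cells were treated for 16 h at 37 C alongside rat liver microsomes and NADPH, each 0.5 mg/mL final.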
# Sequence of 5-hydroxytryptamine receptor 2A (Homo sapiens) (P28223 whole entry, looked up): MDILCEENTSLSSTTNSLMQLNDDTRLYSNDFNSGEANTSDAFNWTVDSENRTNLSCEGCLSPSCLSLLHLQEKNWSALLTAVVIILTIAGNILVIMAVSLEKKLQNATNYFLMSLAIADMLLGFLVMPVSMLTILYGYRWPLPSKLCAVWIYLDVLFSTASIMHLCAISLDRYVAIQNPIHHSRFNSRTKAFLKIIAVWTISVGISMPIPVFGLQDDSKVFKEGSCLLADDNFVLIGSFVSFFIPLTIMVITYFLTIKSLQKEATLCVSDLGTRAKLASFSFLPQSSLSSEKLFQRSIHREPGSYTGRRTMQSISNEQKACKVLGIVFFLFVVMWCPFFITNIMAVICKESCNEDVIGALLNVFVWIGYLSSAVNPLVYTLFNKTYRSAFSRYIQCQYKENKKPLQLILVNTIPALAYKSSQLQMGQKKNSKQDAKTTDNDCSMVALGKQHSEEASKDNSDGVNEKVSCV
# Sequence of D(2) dopamine receptor (Homo sapiens) (P14416 whole entry, looked up): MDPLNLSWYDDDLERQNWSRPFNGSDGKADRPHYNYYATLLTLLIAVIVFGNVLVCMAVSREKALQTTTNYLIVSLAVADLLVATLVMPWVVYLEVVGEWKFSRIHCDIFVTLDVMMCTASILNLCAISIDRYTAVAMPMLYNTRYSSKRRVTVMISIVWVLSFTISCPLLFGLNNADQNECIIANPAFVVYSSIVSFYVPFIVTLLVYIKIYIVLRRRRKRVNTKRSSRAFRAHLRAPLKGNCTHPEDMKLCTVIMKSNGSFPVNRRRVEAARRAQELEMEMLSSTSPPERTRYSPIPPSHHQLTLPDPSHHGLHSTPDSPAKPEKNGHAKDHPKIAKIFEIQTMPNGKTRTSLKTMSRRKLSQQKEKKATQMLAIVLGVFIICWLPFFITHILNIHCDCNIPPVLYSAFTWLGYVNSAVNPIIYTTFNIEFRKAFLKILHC
# Sequence of Gonadotropin-releasing hormone receptor (Homo sapiens) (P30968 whole entry, looked up): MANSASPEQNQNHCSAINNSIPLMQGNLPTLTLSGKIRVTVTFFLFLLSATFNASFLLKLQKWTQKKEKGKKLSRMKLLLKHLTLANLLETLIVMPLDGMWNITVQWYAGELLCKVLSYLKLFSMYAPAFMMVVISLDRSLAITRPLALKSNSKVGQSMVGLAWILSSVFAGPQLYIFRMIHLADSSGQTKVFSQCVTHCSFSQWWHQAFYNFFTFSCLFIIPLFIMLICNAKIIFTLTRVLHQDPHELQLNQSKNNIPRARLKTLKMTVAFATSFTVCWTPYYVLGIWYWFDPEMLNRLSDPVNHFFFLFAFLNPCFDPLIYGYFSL
# Sequence of KiSS-1 receptor (Homo sapiens) (Q969F8 whole entry, looked up): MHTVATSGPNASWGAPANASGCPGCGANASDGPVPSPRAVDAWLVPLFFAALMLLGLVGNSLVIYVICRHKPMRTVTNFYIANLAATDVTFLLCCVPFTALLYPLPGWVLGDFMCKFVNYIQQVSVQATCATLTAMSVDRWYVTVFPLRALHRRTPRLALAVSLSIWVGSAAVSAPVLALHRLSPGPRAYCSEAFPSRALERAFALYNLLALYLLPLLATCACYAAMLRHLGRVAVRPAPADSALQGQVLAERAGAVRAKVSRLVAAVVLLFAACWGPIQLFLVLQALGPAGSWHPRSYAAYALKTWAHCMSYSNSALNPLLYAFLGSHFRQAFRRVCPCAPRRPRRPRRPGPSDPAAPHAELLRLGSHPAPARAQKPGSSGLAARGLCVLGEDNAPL
# Sequence of Beta-2 adrenergic receptor (Homo sapiens) (P07550 whole entry, looked up): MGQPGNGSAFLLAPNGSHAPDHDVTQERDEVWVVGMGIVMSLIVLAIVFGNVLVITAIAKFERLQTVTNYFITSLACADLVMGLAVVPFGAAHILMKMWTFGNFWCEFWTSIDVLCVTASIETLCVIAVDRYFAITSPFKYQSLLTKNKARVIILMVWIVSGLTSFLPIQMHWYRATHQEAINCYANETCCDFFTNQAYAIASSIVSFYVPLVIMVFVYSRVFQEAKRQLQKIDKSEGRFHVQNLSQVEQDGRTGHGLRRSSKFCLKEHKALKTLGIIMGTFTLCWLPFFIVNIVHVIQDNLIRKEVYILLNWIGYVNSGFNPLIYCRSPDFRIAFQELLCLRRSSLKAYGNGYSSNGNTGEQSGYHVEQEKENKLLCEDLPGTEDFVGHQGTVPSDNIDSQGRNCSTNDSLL
# Sequence of Muscarinic acetylcholine receptor M1 (Homo sapiens) (P11229 whole entry, looked up): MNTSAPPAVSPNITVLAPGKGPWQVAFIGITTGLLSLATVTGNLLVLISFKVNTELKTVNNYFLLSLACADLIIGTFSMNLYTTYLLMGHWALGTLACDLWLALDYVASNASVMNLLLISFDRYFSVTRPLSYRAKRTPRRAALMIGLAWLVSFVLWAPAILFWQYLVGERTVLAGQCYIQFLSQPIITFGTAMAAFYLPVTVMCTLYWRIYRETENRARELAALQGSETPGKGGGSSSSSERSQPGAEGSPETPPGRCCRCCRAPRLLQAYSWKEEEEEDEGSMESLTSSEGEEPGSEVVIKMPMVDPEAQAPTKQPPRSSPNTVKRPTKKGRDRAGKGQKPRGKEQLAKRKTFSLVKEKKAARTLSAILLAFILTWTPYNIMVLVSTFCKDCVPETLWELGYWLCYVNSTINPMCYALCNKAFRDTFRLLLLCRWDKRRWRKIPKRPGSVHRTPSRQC
Structure (SMILES),Potency [1],Potency [2],Potency [3],Potency [4],Potency [5],Potency [6],Potency [7],Potency [8],Potency [9],Potency [10],Potency [11],Potency [12],Potency [13],Potency [14],Potency [15],Potency [16],Potency [17],Potency [18],Potency [19],Potency [20]
C=CCCCCCCCC,inactive,inactive,inactive,inactive,inactive,inactive,inactive,inactive,inactive,inactive,inactive,inactive,inactive,inactive,inactive,inactive,inactive,inactive,,
O=Cc1ccc(F)cc1,inactive,inactive,inactive,inactive,inactive,inactive,inactive,inactive,inactive,inactive,inactive,inactive,inactive,inactive,inactive,inactive,inactive,inactive,inactive,
CN(C)c1ccc2nc3ccc(=[N+](C)C)cc-3sc2c1,54.5 µM (active),10.4 µM (active) and 15.4 µM (active) and 13.3 µM (active),inactive,inactive,inactive,inactive,inactive,8.14 µM (active),28.9 µM (active),inactive,inactive,inactive,inactive,inactive,inactive,,,,,
CC(C[N+](C)(C)C)OC(N)=O (configuration not stated),inactive,inactive,13.5 µM (active),inactive,inactive,inactive,inactive,inactive,inactive,inactive,inactive,inactive,2.39 µM (active),inactive,inactive,inactive,inactive,inactive,,
CCOC(=O)[C@H](CCc1ccccc1)N[C@@H](C)C(=O)N1Cc2ccccc2C[C@H]1C(=O)O,inactive,inactive,inactive,inactive,inactive,inactive,inactive,inactive,inactive,,,,,inactive,inactive,inactive,inactive,inactive,inactive,inactive
CC1=CC[C@@H](C(C)(C)O)CC1,inactive,inactive,inactive,inactive,inactive,inactive,inactive,inactive,inactive,inactive,inactive,inactive,inactive,inactive,inactive,inactive,inactive,inactive,inactive,
O=[Si]=O,inactive,inactive,inactive,inactive,inactive,inactive,inactive,inactive,inactive,,inactive,inactive,inactive,inactive,inactive,inactive,inactive,inactive,inactive,inactive
CCCC(=O)OCc1ccccc1,inactive,inactive,inactive,inactive,inactive,inactive,inactive,inactive,inactive,,inactive,inactive,inactive,inactive,inactive,inactive,,inactive,inactive,inactive
CCCCCCCCSCCO,inactive,inactive,inactive,inactive,inactive,inactive,inactive,inactive,inactive,inactive,inactive,inactive,inactive,inactive,inactive,inactive,,inactive,inactive,
COC(=O)CCCCC(=O)O,inactive,inactive,inactive,inactive,inactive,inactive,inactive,inactive,inactive,inactive,inactive,inactive,inactive,inactive,inactive,inactive,inactive,inactive,inactive,
N#Cc1cc(NC(=O)C(=O)O)c(Cl)c(NC(=O)C(=O)O)c1,inactive,inactive,inactive,inactive,inactive,inactive,inactive,inactive,inactive,inactive,,,inactive,,inactive,inactive,,inactive,inactive,inactive
C[C@@H]1O[C@@H](OC[C@H]2O[C@@H](Oc3c(-c4ccc(O)c(O)c4)oc4cc(O)cc(O)c4c3=O)[C@H](O)[C@@H](O)[C@@H]2O)[C@H](O)[C@H](O)[C@H]1O,inactive,inactive,inactive,inactive,inactive,inactive,inactive,inactive,,inactive,,,inactive,inactive,inactive,inactive,,inactive,inactive,inactive
Cc1cccc(N)n1,inactive,inactive,inactive,inactive,inactive,inactive,inactive,inactive,inactive,inactive,inactive,inactive,inactive,inactive,inactive,inactive,inactive,inactive,inactive,
O=Nc1ccc(NO)cc1,inactive,63.6 µM (active),inactive,inactive,inactive,inactive,inactive,inactive,inactive,inactive,,inactive,,inactive,inactive,,,,,inactive
O=c1[nH]c2ccccc2c(=O)n1CCCl,inactive,inactive,inactive,inactive,inactive,inactive,inactive,inactive,inactive,inactive,inactive,inactive,inactive,inactive,inactive,inactive,,inactive,inactive,
